# Results reported in the supplement of paper PMC12282887.
# ± gives the standard deviation of the averaged measurements.
# Assays:
# Assay in all cases: promoter activity interaction Z-score (Lux/OD deviation from empty-vector control); higher = stronger promoter induction by the compound
# [1] = system: E. coli BW25113 acrABp lux reporter
# How it was run: (§1)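 Four 1:2 dilutions of each compound were tested in biological duplicates on E. coli BW25113 carrying low-copy luxCDABE promoter reporters, either wild type or deleted for one of three genes. Cultures of 40 µl LB Lennox in 384-well plates were kept at 37°C and read for OD600 and luminescence every 30 min for 12 h. Integration windows were 0–8 h for wild type and 1–9 h for deletion strains, and wells under 10% of the median growth value were discarded. The score is a Z-transformed residual of growth-normalised luminescence relative to a control fit.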
# [2] = system: E. coli BW25113 micFp lux reporter
# How it was run: as §1
# [3] = system: E. coli BW25113 ompFp lux reporter
# How it was run: as §1
# [4] = system: E. coli BW25113 robp lux reporter
# How it was run: as §1
# [5] = system: E. coli BW25113 soxSp lux reporter
# How it was run: as §1
# [6] = system: E. coli BW25113 tolCp lux reporter
# How it was run: as §1
# [7] = 0.0012 µg/ml, genetic background: wild type
# [8] = 0.0012 µg/ml, genetic background: ΔmarA
# [9] = 0.0012 µg/ml, genetic background: Δrob
# [10] = 0.0012 µg/ml, genetic background: ΔsoxS
# [11] = 0.0024 µg/ml, genetic background: wild type
# [12] = 0.0024 µg/ml, genetic background: ΔmarA
# [13] = 0.0024 µg/ml, genetic background: Δrob
# [14] = 0.0024 µg/ml, genetic background: ΔsoxS
# [15] = 0.0048 µg/ml, genetic background: wild type
# [16] = 0.0048 µg/ml, genetic background: ΔmarA
# [17] = 0.0048 µg/ml, genetic background: Δrob
# [18] = 0.0048 µg/ml, genetic background: ΔsoxS
# [19] = 0.01 µg/ml, genetic background: wild type
# [20] = 0.01 µg/ml, genetic background: ΔmarA
# [21] = 0.01 µg/ml, genetic background: Δrob
# [22] = 0.01 µg/ml, genetic background: ΔsoxS
compound,measurement,setting,value
CO/N=C(\C(=O)N[C@@H]1C(=O)N2C(C(=O)O)=C(COC(C)=O)CS[C@H]12)c1csc(N)n1 [Cefotaxime],promoter activity interaction Z-score,[1]; [7],-0.284 ± 0.025
same,promoter activity interaction Z-score,[1]; [8],0.0868 ± 0.9
same,promoter activity interaction Z-score,[1]; [9],-0.103 ± 0.27
same,promoter activity interaction Z-score,[1]; [10],-0.098 ± 0.18
same,promoter activity interaction Z-score,[1]; [11],-0.0863 ± 0.2
same,promoter activity interaction Z-score,[1]; [12],-0.059 ± 0.93
same,promoter activity interaction Z-score,[1]; [13],0.00639 ± 0.18
same,promoter activity interaction Z-score,[1]; [14],0.118 ± 0.16
same,promoter activity interaction Z-score,[1]; [15],-0.23 ± 0.15
same,promoter activity interaction Z-score,[1]; [16],0.42 ± 0.9
same,promoter activity interaction Z-score,[1]; [17],-0.311 ± 0.072
same,promoter activity interaction Z-score,[1]; [18],-0.148 ± 0.096
same,promoter activity interaction Z-score,[1]; [19],-0.274 ± 0.025
same,promoter activity interaction Z-score,[1]; [20],-1.6 ± 0.042
same,promoter activity interaction Z-score,[1]; [21],-0.154 ± 0.33
same,promoter activity interaction Z-score,[1]; [22],0.212 ± 0.064
same,promoter activity interaction Z-score,[2]; [7],0.00627 ± 0.0068
same,promoter activity interaction Z-score,[2]; [8],-0.0578 ± 0.08
same,promoter activity interaction Z-score,[2]; [9],0.0368 ± 0.11
same,promoter activity interaction Z-score,[2]; [10],-0.0273 ± 0.11
same,promoter activity interaction Z-score,[2]; [11],-0.0766 ± 0.15
same,promoter activity interaction Z-score,[2]; [12],0.0449 ± 0.11
same,promoter activity interaction Z-score,[2]; [13],0.0295 ± 0.15
same,promoter activity interaction Z-score,[2]; [14],-0.18 ± 0.098
same,promoter activity interaction Z-score,[2]; [15],-0.0576 ± 0.36
same,promoter activity interaction Z-score,[2]; [16],-0.223 ± 0.19
same,promoter activity interaction Z-score,[2]; [17],0.0329 ± 0.18
same,promoter activity interaction Z-score,[2]; [18],-0.198 ± 0.15
same,promoter activity interaction Z-score,[2]; [19],-0.5 ± 0.52
same,promoter activity interaction Z-score,[2]; [20],-0.278 ± 0.011
same,promoter activity interaction Z-score,[2]; [21],-0.0107 ± 0.074
same,promoter activity interaction Z-score,[2]; [22],-0.133 ± 0.077
same,promoter activity interaction Z-score,[3]; [7],-0.111 ± 0.025
same,promoter activity interaction Z-score,[3]; [8],-0.439 ± 0.11
same,promoter activity interaction Z-score,[3]; [9],-0.492 ± 0.1
same,promoter activity interaction Z-score,[3]; [10],0.179 ± 0.43
same,promoter activity interaction Z-score,[3]; [11],0.0538 ± 0.32
same,promoter activity interaction Z-score,[3]; [12],0.191 ± 0.18
same,promoter activity interaction Z-score,[3]; [13],-0.287 ± 0.12
same,promoter activity interaction Z-score,[3]; [14],-0.23 ± 0.033
same,promoter activity interaction Z-score,[3]; [15],-0.24 ± 0.46
same,promoter activity interaction Z-score,[3]; [16],-0.537 ± 0.14
same,promoter activity interaction Z-score,[3]; [17],-0.409 ± 0.18
same,promoter activity interaction Z-score,[3]; [18],-0.158 ± 0.26
same,promoter activity interaction Z-score,[3]; [19],-0.753 ± 0.55
same,promoter activity interaction Z-score,[3]; [20],-2.18 ± 0.79
same,promoter activity interaction Z-score,[3]; [21],-0.598 ± 0.51
same,promoter activity interaction Z-score,[3]; [22],-2.53
same,promoter activity interaction Z-score,[4]; [7],-0.219 ± 0.23
same,promoter activity interaction Z-score,[4]; [8],-0.756 ± 0.2
same,promoter activity interaction Z-score,[4]; [9],-0.209 ± 0.28
same,promoter activity interaction Z-score,[4]; [10],-0.0836 ± 0.31
same,promoter activity interaction Z-score,[4]; [11],-0.0844 ± 0.072
same,promoter activity interaction Z-score,[4]; [12],0.0702 ± 0.056
same,promoter activity interaction Z-score,[4]; [13],0.0668 ± 0.073
same,promoter activity interaction Z-score,[4]; [14],-0.0496 ± 0.19
same,promoter activity interaction Z-score,[4]; [15],0.227 ± 0.29
same,promoter activity interaction Z-score,[4]; [16],-0.466 ± 0.095
same,promoter activity interaction Z-score,[4]; [17],0.0502 ± 0.2
same,promoter activity interaction Z-score,[4]; [18],-0.0174 ± 0.097
same,promoter activity interaction Z-score,[4]; [19],-1.42 ± 0.066
same,promoter activity interaction Z-score,[4]; [20],-2.06 ± 1.6
same,promoter activity interaction Z-score,[4]; [21],-1.76 ± 0.19
same,promoter activity interaction Z-score,[4]; [22],-2.39 ± 0.34
same,promoter activity interaction Z-score,[5]; [7],0.251 ± 0.06
same,promoter activity interaction Z-score,[5]; [8],-0.00348 ± 0.14
same,promoter activity interaction Z-score,[5]; [9],0.17 ± 0.16
same,promoter activity interaction Z-score,[5]; [10],0.0148 ± 0.24
same,promoter activity interaction Z-score,[5]; [11],0.182 ± 0.044
same,promoter activity interaction Z-score,[5]; [12],0.121 ± 0.06
same,promoter activity interaction Z-score,[5]; [13],0.225 ± 0.25
same,promoter activity interaction Z-score,[5]; [14],0.066 ± 0.3
same,promoter activity interaction Z-score,[5]; [15],-0.0447 ± 0.15
same,promoter activity interaction Z-score,[5]; [16],-0.225 ± 0.1
same,promoter activity interaction Z-score,[5]; [17],-0.0284 ± 0.17
same,promoter activity interaction Z-score,[5]; [18],-0.179 ± 0.2
same,promoter activity interaction Z-score,[5]; [19],-0.209 ± 0.042
same,promoter activity interaction Z-score,[5]; [20],-0.312 ± 0.071
same,promoter activity interaction Z-score,[5]; [21],-0.223 ± 0.19
same,promoter activity interaction Z-score,[5]; [22],0.193 ± 0.17
same,promoter activity interaction Z-score,[6]; [7],0.0259 ± 0.64
same,promoter activity interaction Z-score,[6]; [8],0.293 ± 0.38
same,promoter activity interaction Z-score,[6]; [9],-0.312 ± 0.38
same,promoter activity interaction Z-score,[6]; [10],-0.0825 ± 0.76
same,promoter activity interaction Z-score,[6]; [11],0.373 ± 1.2
same,promoter activity interaction Z-score,[6]; [12],0.241 ± 0.74
same,promoter activity interaction Z-score,[6]; [13],-0.132 ± 1.1
same,promoter activity interaction Z-score,[6]; [14],-0.287 ± 1.4
same,promoter activity interaction Z-score,[6]; [15],0.132 ± 0.29
same,promoter activity interaction Z-score,[6]; [16],-0.365 ± 0.46
same,promoter activity interaction Z-score,[6]; [17],-0.311 ± 0.89
same,promoter activity interaction Z-score,[6]; [18],0.17 ± 0.82
same,promoter activity interaction Z-score,[6]; [19],-0.425 ± 1.4
same,promoter activity interaction Z-score,[6]; [20],-0.436 ± 0.19
same,promoter activity interaction Z-score,[6]; [21],0.622 ± 1.5
same,promoter activity interaction Z-score,[6]; [22],-0.234 ± 0.026
